Compound activity (PubChem)
Compounds with a hit are over-represented: about 2.3% of the library has one in this group of screens.
C diff growth: C. difficile growth inhibitors, primary screen, HTS. Clostridium difficile clinical isolate growth, OD600, 24 h; stronger effect = lower value. growth activity, negative = inhibition, % at 16 µg/mL (by protocol). 86,000 tested, 0.25% active. AID 1259249, 2017;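 active = mean growth activity at or below -80% and every replicate also at or below -80%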;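 also: 0% = DMSO wells and -100% = levofloxacin 16 µg/mL wells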
Pf Dd2 inh: P. falciparum Dd2 growth inhibitors, primary screen, SYBR Green fluorescence, single dose replicates | 72 h; stronger effect = lower value | activity change, % at 10 µM | 94,000 tested, 2.3% active; in the data active = activity change below about -80%
Active calls of the source: *; ? = inconclusive; / = not tested or not shown.

SMILES	C diff growth	Pf Dd2 inh
CO[C@@H]1CN(C)C(=O)c2cc(NS(=O)(=O)c3cn(C)cn3)ccc2OC[C@H](C)N(C)C[C@H]1C	1	31
C[C@@H]1CN([C@H](C)CO)C(=O)c2cc(C#CCc3ccccc3)cnc2O[C@H]1CN(C)CC1CCOCC1	-4	-63
CO[C@@H]1CC[C@@H]2CCOc3ccc(C#N)cc3C(=O)N(C)CCCC(=O)N(C)C[C@@H]1O2	1	/
C[C@H]1CCCCO[C@H](CN(C)C(=O)Nc2ccc(C(F)(F)F)cc2)[C@@H](C)CN([C@@H](C)CO)C(=O)c2cc(NC(=O)Nc3cccc4ccccc34)ccc2O1	-19	-83*
CN1c2ccc(C#Cc3cccnc3)cc2[C@H]2[C@H](CCN2C(=O)C2CCCC2)[C@H]1CO	0	-89*
COc1ccc(NC(=O)N(C)C[C@H]2Oc3ncc(-c4cccnc4)cc3C(=O)N([C@H](C)CO)C[C@@H]2C)cc1	-7	-83*
COc1ccccc1C#Cc1ccc([C@@H]2[C@@H](C#N)N(C(=O)C3CCCCC3)[C@@H]2CO)cc1	-3	-51
C[C@@H]1CCCCO[C@H](CN(C)C(=O)CCC(F)(F)F)[C@H](C)CN([C@H](C)CO)C(=O)c2cc(NS(=O)(=O)c3ccc(F)cc3)ccc2O1	2	-55
COc1ccccc1-c1ccc([C@@H]2[C@@H]3CN(S(=O)(=O)c4ccc(-c5ccccc5)cc4)C[C@H]2N3)cc1	6	-89*
CCCNC(=O)N(C)C[C@@H]1Oc2ncc(C#CC3(O)CCCC3)cc2C(=O)N([C@H](C)CO)C[C@@H]1C	0	14
C[C@H]1CN([C@@H](C)CO)C(=O)c2cc(NC(=O)CCCCCC(=O)Nc3ccccc3N)ccc2O[C@@H]1CN(C)Cc1ccc2c(c1)OCO2	-1	-74
COCC(=O)Nc1ccc2c(c1)OC[C@H](C)N(CC1CC1)C[C@@H](C)[C@@H](OC)CN(C)C2=O	/	0
N#C[C@@H]1[C@H](c2ccccc2/C=C/c2ccccc2)[C@H](CO)N1S(=O)(=O)c1cccc(F)c1	-6	-27
Cc1ccccc1S(=O)(=O)N1C[C@@H](O)COC[C@@H]2O[C@@H](CC(=O)O)CC[C@H]21	9	14
COc1ccc(-c2ccccc2[C@H]2[C@@H](C#N)N(C(=O)C3CCCC3)[C@H]2CO)cc1	-3	-98*
C[C@@H]1CCCCO[C@@H](CN(C)Cc2ccc(C(=O)Nc3ccccc3N)cc2)[C@@H](C)CN([C@H](C)CO)C(=O)c2cc(NC(=O)Cc3ccccc3)ccc2O1	2	-84*
Cc1ccc(S(=O)(=O)N(C)C[C@@H]2Oc3ccc(NC(=O)CCCCCC(=O)Nc4ccccc4N)cc3CC(=O)N([C@@H](C)CO)C[C@H]2C)cc1	-6	-68
O=C(C[C@@H]1CC[C@H]2[C@@H](COC[C@H](O)CN2C(=O)Nc2ccc(Cl)c(Cl)c2)O1)NCc1ccc(F)cc1	-84*	8
Cc1ccc(S(=O)(=O)N(C)C[C@H]2OCCCC[C@@H](C)Oc3ccc(NC(=O)NC4CCCCC4)cc3C(=O)N([C@@H](C)CO)C[C@@H]2C)cc1	-5	?
C[C@H](CO)N1C[C@H](C)[C@@H](CN(C)C(=O)C2CCCCC2)OCCCC[C@H](C)Oc2ccc(NC(=O)CCC(F)(F)F)cc2C1=O	-7	4
O=C(C[C@@H]1CC[C@@H]2[C@H](COC[C@H](O)CN2C(=O)Nc2ccc(C(F)(F)F)cc2)O1)NC1Cc2ccccc2C1	22	2
C[C@H]1CN([C@@H](C)CO)C(=O)c2cccc(NS(=O)(=O)c3ccccc3)c2O[C@H]1CN(C)Cc1ccc(C(=O)Nc2ccccc2N)cc1	6	-88*
CCNC(=O)C[C@H]1CC[C@H](NC(=O)C2CCC2)[C@H](CO)O1	-2	/
COCC(=O)Nc1ccc2c(c1)[C@@H]1C[C@H](CC(=O)NCCc3ccccc3)O[C@H](CO)[C@@H]1O2	-1	1
C[C@@H]1CCCCO[C@@H](CN(C)S(=O)(=O)c2ccc(F)cc2)[C@@H](C)CN([C@@H](C)CO)C(=O)c2cc(NC(=O)C3CCCCC3)ccc2O1	8	-78
SMILES	C diff growth	Pf Dd2 inh
C[C@@H]1CN([C@H](C)CO)C(=O)c2cc(NC(=O)Nc3ccc4c(c3)OCO4)ccc2O[C@@H](C)CCCCO[C@@H]1CN(C)Cc1ccc(Cl)c(Cl)c1	6	-88*
CCCN(C)C[C@H]1OCCCC[C@@H](C)Oc2ccc(NC(=O)c3ccccc3)cc2C(=O)N([C@@H](C)CO)C[C@H]1C	-1	-91*
Cc1ccc(S(=O)(=O)Nc2ccc3c(c2)C(=O)N([C@@H](C)CO)C[C@H](C)[C@H](CN(C)Cc2ccccc2)OCCCC[C@H](C)O3)cc1	2	-55
C[C@@H]1CCCCO[C@@H](CN(C)CC2CCCCC2)[C@H](C)CN([C@@H](C)CO)C(=O)c2cc(NC(=O)Nc3ccc(C(F)(F)F)cc3)ccc2O1	-61	-64
C[C@@H]1CN([C@H](C)CO)C(=O)c2cc(C3=CCCCC3)cnc2O[C@H]1CN(C)Cc1ccncc1	-1	/
Cc1ccc(S(=O)(=O)N(C)C[C@@H]2OCCCC[C@@H](C)Oc3ccc(NC(=O)c4ccccc4)cc3C(=O)N([C@@H](C)CO)C[C@@H]2C)cc1	/	-80
Cc1ccc(S(=O)(=O)N(C)C[C@@H]2OCCCC[C@H](C)Oc3ccc(NC(=O)C4CCCCC4)cc3C(=O)N([C@H](C)CO)C[C@@H]2C)cc1	-3	-73
C[C@@H]1CN([C@@H](C)CO)C(=O)c2cc(NC(=O)Cc3cn(C)c4ccccc34)ccc2O[C@@H]1CN(C)Cc1ccc(C(=O)Nc2ccccc2N)cc1	/	-69
Cc1noc(C)c1S(=O)(=O)Nc1ccc2c(c1)C(=O)N([C@H](C)CO)C[C@@H](C)[C@@H](CN(C)C(=O)Nc1ccccc1)OCCCC[C@@H](C)O2	7	-84*
CCCN(C)C[C@@H]1Oc2ncc(C#Cc3ccc(OC)cc3)cc2C(=O)N([C@H](C)CO)C[C@@H]1C	15	-81*
C[C@H]1CCCCO[C@H](CN(C)Cc2ccc3c(c2)OCO3)[C@@H](C)CN([C@@H](C)CO)C(=O)c2cc(NC(=O)Nc3ccccc3)ccc2O1	11	-75
C[C@@H]1CCCCO[C@H](CN(C)Cc2ccc(C(F)(F)F)cc2)[C@H](C)CN([C@@H](C)CO)C(=O)c2cc(NC(=O)Nc3cccc4ccccc34)ccc2O1	0	-43
C[C@H]1CN([C@@H](C)CO)C(=O)c2cccc(NC(=O)CCCCCC(=O)Nc3ccccc3N)c2O[C@H]1CN(C)C(=O)Nc1ccc(C(F)(F)F)cc1	12	-92*
O=C(Nc1ccccc1F)N1CCCCN2[C@H](CO)[C@@H](c3ccc(C#Cc4ccccc4)cc3)[C@@H]2C1	-2	-34
Cc1noc(C)c1S(=O)(=O)Nc1ccc2c(c1)C(=O)N([C@@H](C)CO)C[C@@H](C)[C@@H](CN(C)C(=O)Nc1ccc(C(F)(F)F)cc1)OCCCC[C@H](C)O2	3	-82*
COc1ccc2c3c(n(C)c2c1)[C@@H](CO)N(CC1CCCC1)CC31CCN(C(=O)Nc2ccccc2)CC1	44	-84*
CCCC#Cc1ccc2c(c1)[C@@H]1[C@@H](CCN1S(=O)(=O)c1ccccc1OC)[C@@H](CO)N2	1	-57
COC(=O)C[C@H]1CC[C@@H]2[C@@H](COc3ccc(NC(=O)c4cnccn4)cc3C(=O)N2C)O1	0	-3
C[C@@H]1CN([C@H](C)CO)S(=O)(=O)c2ccc(C#Cc3ccccc3)cc2O[C@@H]1CN(C)C(=O)C1CC1	4	-82*
Cc1ccccc1S(=O)(=O)N1C[C@@H]2N[C@H](C1)C2c1ccc(-c2ccc(C(=O)N(C)C)cc2)cc1 (stereo partly drawn)	-16	-24
C[C@H](CO)N1C[C@H](C)[C@H](CN(C)S(=O)(=O)c2ccc(Cl)cc2)OCCCC[C@H](C)Oc2ccc(NC(=O)Cc3ccccc3)cc2C1=O	3	-72
